Measured values as given in PubChem BioAssay AID1159580 (chemical genetic matrix, 2015).
Where “and” joins values, the source holds several entries; their conditions need not be identical. Equal entries are not always repeated. In all, about 5,500 compounds went through this assay and about 2,000 (36%) were called active. Another 18% or so got no clear call; they are omitted. No stated cut-off is given here; in the data, active means normalized growth mostly below about 0.91 (no sharp cut-off); inconclusive means no clear call, values can overlap the other calls; inactive means mostly above about 0.92. The list shows a part of the results.

Assay: chemical genetic growth profiling, strain panel (AID 1159580);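 further: tested at 20 µM; growth read once vehicle control cultures reached saturation at 30 °C; 1 = growth at the plate median or of vehicle wells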
Conditions: S. cerevisiae deletion strains, growth OD

Measured: normalized growth

COc1ccc2c(c1)OCc1c-2oc2cc(OC)ccc12
0.542 (active) and 0.952 (inactive): locus YJL095W, strain BCK1, stronger effect = lower value
active: locus YAL021C, strain ccr4, stronger effect = lower value 0.901 | locus YAL026C, strain drs2, stronger effect = lower value 0.764 | locus YAL030W, strain snc1, stronger effect = lower value 0.919 | locus YBL061C, strain skt5, stronger effect = lower value 0.864 | locus YBR009C, strain hhf1, stronger effect = lower value 0.737 | locus YBR023C, strain chs3, stronger effect = lower value 0.862 | locus YBR231C, strain swc5, stronger effect = lower value 0.909 | locus YBR279W, strain paf1, stronger effect = lower value 0.894 | locus YCL011C, strain gbp2, stronger effect = lower value 0.792 | locus YCL016C, strain dcc1, stronger effect = lower value 0.858 | locus YDR137W, strain rgp1, stronger effect = lower value 0.415 | locus YDR159W, strain sac3, stronger effect = lower value 0.724 | locus YDR297W, strain sur2, stronger effect = lower value 0.894 | locus YDR335W, strain msn5, stronger effect = lower value 0.857 | locus YDR392W, strain spt3, stronger effect = lower value 0.162 | locus YEL003W, strain gim4, stronger effect = lower value 0.806 | locus YEL061C, strain CIN8 (second series), stronger effect = lower value 0.777 | locus YEL061C, strain CIN8, stronger effect = lower value 0.666 | locus YER015W, strain faa2, stronger effect = lower value 0.9 | locus YER016W, strain bim1, stronger effect = lower value 0.87 | locus YER111C, strain swi4, stronger effect = lower value 0.84 | locus YER155C, strain BEM2 (second series), stronger effect = lower value 0.505 | locus YGL173C, strain kem1, stronger effect = lower value 0.851 | locus YGL240W, strain doc1, stronger effect = lower value 0.756 | locus YGL248W, strain PDE1, stronger effect = lower value 0.84 | locus YGL253W, strain hxk2, stronger effect = lower value 0.866 | locus YHR027C, strain rpn1, stronger effect = lower value 0.916 | locus YHR129C, strain ARP1, stronger effect = lower value 0.779 | locus YHR142W, strain chs7, stronger effect = lower value 0.659 | locus YIL066C, strain RNR3, stronger effect = lower value 0.745 | locus YJL095W, strain BCK1 (second series), stronger effect = lower value 0.761 | locus YJL129C, strain trk1, stronger effect = lower value 0.839 | locus YJL164C, strain tpk1, stronger effect = lower value 0.79 | locus YJL166W, strain qcr8, stronger effect = lower value 0.779 | locus YKL160W, strain elf1, stronger effect = lower value 0.748 | locus YKR001C, strain vps1, stronger effect = lower value 0.777 | locus YLL001W, strain dnm1, stronger effect = lower value 0.871 | locus YLR027C, strain aat2, stronger effect = lower value 0.8 | locus YLR039C, strain RIC1, stronger effect = lower value 0.446 | locus YLR221C, strain rsa3, stronger effect = lower value 0.762 | locus YLR258W, strain gsy2, stronger effect = lower value 0.895 | locus YLR262C, strain YPT6 (second series), stronger effect = lower value 0.387 | locus YLR262C, strain YPT6, stronger effect = lower value 0.505 | locus YLR320W, strain mms22, stronger effect = lower value 0.625 | locus YLR342W, strain FKS1, stronger effect = lower value 0.73 | locus YML120C, strain ndi1, stronger effect = lower value 0.842 | locus YMR058W, strain fet3, stronger effect = lower value 0.699 | locus YMR125W, strain sto1, stronger effect = lower value 0.877 | locus YMR205C, strain PFK2, stronger effect = lower value 0.694 | locus YMR231W, strain pep5, stronger effect = lower value 0.912 | locus YNL071W, strain lat1, stronger effect = lower value 0.502 | locus YNL307C, strain MCK1, stronger effect = lower value 0.858 | locus YNL322C, strain KRE1, stronger effect = lower value 0.874 | locus YOR070C, strain gyp1, stronger effect = lower value 0.836 | locus YOR083W, strain WHI5, stronger effect = lower value 0.812 | locus YOR106W, strain vam3, stronger effect = lower value 0.822 | locus YOR184W, strain ser1, stronger effect = lower value 0.821 | locus YOR265W, strain rbl2, stronger effect = lower value 0.928 | locus YOR270C, strain vph1, stronger effect = lower value 0.476 | locus YOR290C, strain snf2, stronger effect = lower value 0.834 | locus YPL051W, strain arl3, stronger effect = lower value 0.677 | locus YPL078C, strain atp4, stronger effect = lower value 0.764 | locus YPL240C, strain hsp82, stronger effect = lower value 0.915
inactive: locus YBR021W, strain FUR4, stronger effect = lower value 0.946 | locus YBR171W, strain sec66, stronger effect = lower value 0.973 | locus YBR229C, strain ROT2, stronger effect = lower value 0.997 | locus YCL029C, strain bik1, stronger effect = lower value 1 | locus YCL069W, strain vba3, stronger effect = lower value 0.945 | locus YCR088W, strain abp1, stronger effect = lower value 0.945 | locus YDL005C, strain med2, stronger effect = lower value 1.02 | locus YDL035C, strain GPR1, stronger effect = lower value 0.955 | locus YDL040C, strain nat1, stronger effect = lower value 0.988 | locus YDL101C, strain DUN1, stronger effect = lower value 0.915 | locus YDL134C, strain PPH21, stronger effect = lower value 0.908 | locus YDL185W, strain tfp1, stronger effect = lower value 1.05 | locus YDL192W, strain arf1, stronger effect = lower value 1.01 | locus YDR001C, strain nth1, stronger effect = lower value 0.989 | locus YDR069C, strain doa4, stronger effect = lower value 0.959 | locus YDR101C, strain arx1, stronger effect = lower value 0.997 | locus YDR150W, strain NUM1, stronger effect = lower value 0.991 | locus YDR162C, strain NBP2, stronger effect = lower value 0.872 | locus YDR195W, strain ref2 1.08 | locus YDR318W, strain mcm21, stronger effect = lower value 0.988 | locus YDR334W, strain swr1, stronger effect = lower value 1.01 | locus YDR388W, stronger effect = lower value 1 | locus YDR502C, strain sam2, stronger effect = lower value 0.985 | locus YEL037C, strain rad23, stronger effect = lower value 0.986 | locus YER110C, stronger effect = lower value 0.995 | locus YER155C, strain BEM2, stronger effect = lower value 0.941 | locus YFR010W, strain ubp6, stronger effect = lower value 0.942 | locus YGL078C, strain dbp3, stronger effect = lower value 1.03 | locus YGL086W, strain mad1, stronger effect = lower value 0.947 | locus YGL167C, strain pmr1, stronger effect = lower value 0.977 | locus YGL227W, strain vid30, stronger effect = lower value 0.935 | locus YGR078C, strain PAC10, stronger effect = lower value 0.943 | locus YGR135W, strain pre9, stronger effect = lower value 1.01 | locus YGR252W, strain gcn5, stronger effect = lower value 0.967 | locus YHR013C, strain ard1, stronger effect = lower value 0.975 | locus YHR030C, strain SLT2, stronger effect = lower value 0.966 | locus YHR079C, strain IRE1 (second series), stronger effect = lower value 1 | locus YHR079C, strain IRE1, stronger effect = lower value 0.951 | locus YHR094C, strain hxt1, stronger effect = lower value 1.02 | locus YHR200W, strain rpn10, stronger effect = lower value 1.01 | locus YIL073C, strain SPO22, stronger effect = lower value 1.18 | locus YIL125W, strain kgd1, stronger effect = lower value 0.996 | locus YIR030C, strain dcg1, stronger effect = lower value 1 | locus YJL092W, strain hpr5, stronger effect = lower value 0.943 | locus YJL115W, strain asf1, stronger effect = lower value 0.995 | locus YJL134W, strain LCB3, stronger effect = lower value 1.01 | locus YJL154C, strain vps35, stronger effect = lower value 1 | locus YJL168C, strain set2, stronger effect = lower value 1.01 | locus YJR043C, strain POL32, stronger effect = lower value 0.953 | locus YJR066W, strain TOR1, stronger effect = lower value 0.876 | locus YJR075W, strain HOC1, stronger effect = lower value 0.898 | locus YKL009W, strain mrt4, stronger effect = lower value 1.02 | locus YKL068W, stronger effect = lower value 1.01 | locus YKL085W, strain MDH1 (second series), stronger effect = lower value 0.984 | locus YKL085W, strain MDH1, stronger effect = lower value 0.984 | locus YKL190W, strain CNB1, stronger effect = lower value 1 | locus YKR026C, strain gcn3, stronger effect = lower value 0.988 | locus YKR091W, strain srl3, stronger effect = lower value 0.987 | locus YLL041C, strain sdh2, stronger effect = lower value 0.972 | locus YLR058C, strain SHM2, stronger effect = lower value 0.936 | locus YLR102C, strain apc9, stronger effect = lower value 1.01 | locus YLR113W, strain HOG1, stronger effect = lower value 0.928 | locus YLR268W, strain sec22, stronger effect = lower value 0.966 | locus YLR330W, strain CHS5, stronger effect = lower value 0.929 | locus YLR342W, strain FKS1 (second series), stronger effect = lower value 0.796 | locus YLR357W, strain rsc2, stronger effect = lower value 0.909 | locus YLR370C, strain arc18, stronger effect = lower value 0.94 | locus YLR371W, strain rom2, stronger effect = lower value 1.01 | locus YLR384C, strain iki3, stronger effect = lower value 1.01 | locus YLR418C, strain cdc73, stronger effect = lower value 0.901 | locus YML016C, strain PPZ1, stronger effect = lower value 0.978 | locus YML032C, strain rad52, stronger effect = lower value 0.959 | locus YML124C, strain tub3, stronger effect = lower value 1.01 | locus YMR078C, strain ctf18, stronger effect = lower value 1.01 | locus YMR129W, stronger effect = lower value 0.985 | locus YMR223W, strain ubp8, stronger effect = lower value 1.01 | locus YMR263W, strain SAP30, stronger effect = lower value 0.954 | locus YMR307W, strain GAS1, stronger effect = lower value 1 | locus YNL067W, strain RPL9B, stronger effect = lower value 0.92 | locus YNL153C, strain GIM3, stronger effect = lower value 0.968 | locus YNL183C, strain NPR1, stronger effect = lower value 0.888 | locus YNL209W, strain ssb2, stronger effect = lower value 0.965 | locus YNL233W, strain BNI4, stronger effect = lower value 0.9 | locus YNL248C, strain rpa49, stronger effect = lower value 0.894 | locus YNL250W, strain rad50, stronger effect = lower value 1.03 | locus YNL271C, strain bni1, stronger effect = lower value 1.01 | locus YNL298W, strain CLA4, stronger effect = lower value 1.03 | locus YNL322C, strain KRE1 (second series), stronger effect = lower value 0.955 | locus YNR049C, strain mso1, stronger effect = lower value 1 | locus YNR052C, strain pop2, stronger effect = lower value 1.02 | locus YOL012C, strain htz1 0.977 | locus YOL147C, strain pex11, stronger effect = lower value 1.01 | locus YOR001W, strain rrp6, stronger effect = lower value 0.896 | locus YOR061W, strain CKA2, stronger effect = lower value 1 | locus YOR069W, strain VPS5, stronger effect = lower value 0.956 | locus YOR080W, strain dia2, stronger effect = lower value 1 | locus YOR136W, strain idh2, stronger effect = lower value 1 | locus YOR144C, strain elg1, stronger effect = lower value 0.991 | locus YOR231W, strain MKK1, stronger effect = lower value 0.938 | locus YOR316C, strain cot1, stronger effect = lower value 1.02 | locus YPL106C, strain sse1, stronger effect = lower value 0.969 | locus YPL256C, strain CLN2, stronger effect = lower value 0.95 | locus YPR119W, strain clb2, stronger effect = lower value 0.998 | locus YPR141C, strain kar3, stronger effect = lower value 1.03 | locus YPR163C, strain tif3, stronger effect = lower value 1 | locus YPR167C, strain met16, stronger effect = lower value 0.992 | strain wtn01, stronger effect = lower value 0.983
